58 molecules from the supplement of paper PMC6331611 can be followed below.

Values joined by “and” are separate entries in the source; they are usually repeats but may differ in a detail not shown here. Equal values may be shown once. ± gives the standard deviation of the averaged measurements. Over roughly 1,600 compounds, “normalized growth (OD600, IQM-normalized) in LPM” has its median near 1; the lowest 2% begin near 0.014. This excerpt belongs to a sample that is enriched for the lowest values.

The test concerns Salmonella enterica serovar Typhimurium SL1344. As to the kind of experiment: normalized growth (OD600, IQM-normalized) in LPM (fraction of plate interquartile mean); higher = more bacterial growth (less inhibition). The note with it: LPM pH 5.8; 10 µM; 16 h.
The molecule `CC(S)C(=O)NCC(=O)O` (stereo not drawn) registered a normalized growth of 0.982 ± 0.071.
The molecule `O=C(O)CN(CCN(CC(=O)O)CC(=O)O)CC(=O)O.[Na+].[Na+].[Na+]` showed a normalized growth of 0.0403 ± 0.013.
For the molecule `CO[C@@]1(NC(=O)C(C(=O)O)c2ccc(O)cc2)C(=O)N2C(C(=O)O)=C(CSc3nnnn3C)CO[C@@H]21` (stereo partly drawn), the normalized growth worked out at 0.993 ± 0.045.
As to `CO[C@@]1(NC(=O)CSCC#N)C(=O)N2C(C(=O)O)=C(CSc3nnnn3C)CS[C@@H]21`, the normalized growth amounted to 0.957 ± 0.052.
The figure for `CO[C@@]1(NC(=O)C2SC(=C(C(N)=O)C(=O)O)S2)C(=O)N2C(C(=O)O)=C(CSc3nnnn3C)CS[C@@H]21` (stereo partly drawn) is 0.00904 ± 0.00015; for `CO[C@H]1/C=C/O[C@@]2(C)Oc3c(C)c(O)c4c(O)c(c5c(nc6cc(C)ccn65)c4c3C2=O)NC(=O)/C(C)=C\C=C\[C@H](C)[C@H](O)[C@@H](C)[C@@H](O)[C@@H](C)[C@H](OC(C)=O)[C@@H]1C` it is 0.0104 ± 0.00017; for `CO[C@H]1/C=C/O[C@@]2(C)Oc3c(C)c(O)c4c(O)c(c(/C=N/N5CCN(C)CC5)c(O)c4c3C2=O)NC(=O)/C(C)=C\C=C\[C@H](C)[C@H](O)[C@@H](C)[C@@H](O)[C@@H](C)[C@H](OC(C)=O)[C@@H]1C` it is 0.0102 ± 0.00021.
In turn, `Nc1ncn([C@@H]2O[C@H](CO)[C@@H](O)[C@H]2O)c(=O)n1` yielded a normalized growth of 0.0134 ± 0.00024.
On to `O=c1[nH]cnc2c1ncn2[C@@H]1O[C@H](CO)[C@@H](O)[C@H]1O`, for which the normalized growth came out at 1.13 ± 0.034.
The same measure for `Nc1ccn([C@@H]2O[C@H](CO)[C@@H](O)[C@@H]2O)c(=O)n1`: 1.01 ± 0.067; for `O=C(O)c1ccc(S(=O)(=O)N(Cl)Cl)cc1`: 0.999 ± 0.013.
With `CC(=O)OC/C=C(C)/C=C/C=C(C)/C=C/C1=C(C)CCCC1(C)C`, the normalized growth amounted to 0.905 ± 0.06.
The molecule `C=COCC(F)(F)F` displayed a normalized growth of 0.991 ± 0.044.
Turning to `CCN(CC)CCOc1ccc2c(c1)C(=O)c1cc(OCCN(CC)CC)ccc1-2`, the normalized growth stood at 1.02 ± 0.083.
The figure for `C1CCN2C[C@@H]3C[C@@H](CN4CCCC[C@@H]34)[C@H]2C1` is 1.13 ± 0.04; for `COCC1=C(C(=O)OC(C)OC(=O)OC(C)C)N2C(=O)[C@@H](NC(=O)/C(=N\OC)c3csc(N)n3)[C@H]2SC1` (stereo partly drawn) it is 1.034 ± 0.0056.
For `CCCCCCCCCCCCCCCC[N+](C)(C)C`, the normalized growth was 0.982 ± 0.038.
Take `C[C@@H]1CC2C3C[C@H](F)C4=CC(=O)C=C[C@]4(C)[C@@]3(F)[C@@H](O)C[C@]2(C)[C@@]1(O)C(=O)COC(=O)C(C)(C)C` (stereo partly drawn): the normalized growth turned out to be 1.04 ± 0.12.
Molecule `COC(=O)Nc1nc2cc(Sc3ccccc3)ccc2[nH]1` gave a normalized growth of 0.987 ± 0.024.
Regarding `OC[C@@H](O)[C@@H](O[C@@H]1O[C@H](CO)[C@H](O)[C@H](O)[C@H]1O)[C@H](O)[C@@H](O)CO`, the normalized growth was 0.98 and 0.904.
In turn, `CS(=O)(=O)c1ccc([C@@H](O)[C@@H](CF)NC(=O)C(Cl)Cl)cc1` yielded a normalized growth of 0.0094 ± 0.00019.
For `CS(=O)(=O)c1ccc([C@@H](O)[C@@H](CO)NC(=O)C(Cl)Cl)cc1`, the normalized growth was determined as 0.934 ± 0.078.
In turn, `Clc1ccccc1CN1CCc2sccc2C1` registered a normalized growth of 1.02 ± 0.037.
The molecule `O=C(O)CCC(=O)OC[C@@H](NC(=O)C(Cl)Cl)[C@H](O)c1ccc([N+](=O)[O-])cc1` yielded a normalized growth of 0.014 ± 0.00072.
`CCCCCCCCCCCCCCCC(=O)OC[C@@H](NC(=O)C(Cl)Cl)[C@H](O)c1ccc([N+](=O)[O-])cc1` displayed a normalized growth of 1.04 ± 0.082.
On to `O=C(N[C@H](CO)[C@H](O)c1ccc([N+](=O)[O-])cc1)C(Cl)Cl`, for which the normalized growth is 0.0146 ± 0.00075.
The molecule `C#C[C@]1(O)CC[C@H]2[C@@H]3[C@H](C)CC4=C(CCC(=O)C4)[C@H]3CC[C@@]21C` showed a normalized growth of 0.987 ± 0.048.
The figure for `OCc1ccccc1O` is 1.05 ± 0.04; for `CN(C/C=C/c1ccccc1)Cc1cccc2ccccc12` it is 0.885 ± 0.019; for `CC(=O)N[C@@H]([C@@H](O)[C@H](O)[C@H](O)CO)[C@@H](O)CC(=O)C(=O)O` it is 1 ± 0.065.
For the molecule `CC(C)(Oc1ccc(C(=O)c2ccc(Cl)cc2)cc1)C(=O)O`, the normalized growth was 0.976 ± 0.024.
As to `CC(=O)NCCCCCC(=O)O`, the normalized growth stood at 1.11 ± 0.034.
The figure for `N#Cc1ccc2c(c1)N(CCCN1CCC(O)CC1)c1ccccc1S2` is 1.09 ± 0.035; for `O=C(O)C[C@H](O)C[C@H](O)/C=C/c1c(C2CC2)nc2ccccc2c1-c1ccc(F)cc1` it is 1.19 ± 0.13.
With `N=C(N)c1ccc(N=NNc2ccc(C(=N)N)cc2)cc1`, the normalized growth amounted to 0.766 ± 0.035.
On to `CC(=O)Nc1cccc(O)c1`, for which the normalized growth is 1.02 ± 0.014.
In the case of `Cc1c(NC(C)C)c(=O)n(-c2ccccc2)n1C`, the normalized growth stood at 0.981 ± 0.15.
For the molecule `CCCCCCNC(=O)n1cc(F)c(=O)[nH]c1=O`, the normalized growth was determined as 0.007569 ± 7.1e-05.
The molecule `C[C@H]1O[C@@H](n2cc(F)c(=O)[nH]c2=O)[C@H](O)[C@@H]1O` displayed a normalized growth of 0.412 ± 0.11.
For the molecule `CCOC(=O)COc1ccc2c(=O)cc(-c3ccccc3)oc2c1`, the normalized growth turned out to be 1.01 ± 0.035.
Consider `OC[C@H]1O[C@H](O[C@H]2[C@H](O)[C@@H](O)C(O)O[C@@H]2CO)[C@H](O)[C@@H](O)[C@@H]1O` (stereo partly drawn), for which the normalized growth is 1.06 ± 0.12.
In the case of `O=c1[nH]cc(F)c(=O)[nH]1`, the normalized growth is 0.0109 ± 0.0049.
The same measure for `Nc1nc(=O)[nH]cc1F`: 0.742 ± 0.12; for `O=c1cc[nH]c(=O)[nH]1`: 1.06 ± 0.04.
Molecule `COc1cc([C@@H]2c3cc4c(cc3[C@@H](O[C@@H]3O[C@@H]5CO[C@@H](c6cccs6)O[C@H]5[C@H](O)[C@H]3O)[C@H]3COC(=O)[C@H]23)OCO4)cc(OC)c1O` gave a normalized growth of 0.882 ± 0.027.
The same measure for `O=C1c2cccc(O)c2C(=O)c2c(O)cccc21`: 0.827 ± 0.05; for `CCN(CC)C(=O)/C(C#N)=C/c1cc(O)c(O)c([N+](=O)[O-])c1`: 0.924 ± 0.023.
As for `C[C@]12CC[C@@H]3c4ccc(OC(=O)c5ccccc5)cc4CC[C@H]3[C@@H]1CC[C@@H]2O`, the normalized growth was determined as 0.779 ± 0.061.
The molecule `C/C=C(/C(=C/C)c1ccc(O)cc1)c1ccc(O)cc1` had a normalized growth of 1.04 ± 0.035.
In turn, `CO[C@H]1C[C@@H]2CC[C@@H](C)[C@@](O)(O2)C(=O)C(=O)N2CCCC[C@H]2C(=O)O[C@H]([C@H](C)C[C@@H]2CC[C@@H](O)[C@H](OC)C2)CC(=O)[C@H](C)/C=C(\C)[C@@H](O)[C@@H](OC)C(=O)[C@H](C)C[C@H](C)/C=C/C=C/C=C/1C` gave a normalized growth of 0.964 ± 0.048.
`Cc1ccc(Nc2c(F)cccc2Cl)c(CC(=O)O)c1` returned a normalized growth of 1.11 ± 0.053.
On to `CCNC(=O)/C=C/c1cccc(Br)c1`, for which the normalized growth came out at 1.08 ± 0.035.
The figure for `COC(=O)/C=C/C(=O)OC` is 1.42 ± 0.16; for `Nc1nc(Cl)nc2c1ncn2[C@@H]1O[C@H](CO)[C@@H](O)[C@@H]1F` it is 1.11 ± 0.025; for `CC1(C)[C@@H](O)CC[C@]2(C)[C@H]3C(=O)C=C4[C@@H]5C[C@@](C)(C(=O)O)CC[C@]5(C)CC[C@@]4(C)[C@]3(C)CC[C@@H]12` it is 0.906 ± 0.073.
`CC(=O)Nc1ncc([N+](=O)[O-])s1` came in with a normalized growth of 0.899 ± 0.018.
Molecule `CCCCCCOc1ccccc1C(N)=O` gave a normalized growth of 1.01 ± 0.048.
Consider `COc1ccc2cc(C(C)C(=O)O)ccc2c1` (stereo not drawn), for which the normalized growth came out at 1.07 ± 0.032.
